The record followed here is PubChem BioAssay.

The structures appear in SMILES notation.

In the test the target is E3 ubiquitin-protein ligase XIAP (Homo sapiens) (UniProt P98170). Briefly: small molecules binding XIAP protein – biophysical, small-molecule microarray, fluorescence 635 nm, primary screen (AID 1181).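 Also: score merges 667 nm emission and signal to noise over triplicate slides.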 The note with it: higher = more signal.
Chain of E3 ubiquitin-protein ligase XIAP (Homo sapiens) (P98170 whole entry, looked up): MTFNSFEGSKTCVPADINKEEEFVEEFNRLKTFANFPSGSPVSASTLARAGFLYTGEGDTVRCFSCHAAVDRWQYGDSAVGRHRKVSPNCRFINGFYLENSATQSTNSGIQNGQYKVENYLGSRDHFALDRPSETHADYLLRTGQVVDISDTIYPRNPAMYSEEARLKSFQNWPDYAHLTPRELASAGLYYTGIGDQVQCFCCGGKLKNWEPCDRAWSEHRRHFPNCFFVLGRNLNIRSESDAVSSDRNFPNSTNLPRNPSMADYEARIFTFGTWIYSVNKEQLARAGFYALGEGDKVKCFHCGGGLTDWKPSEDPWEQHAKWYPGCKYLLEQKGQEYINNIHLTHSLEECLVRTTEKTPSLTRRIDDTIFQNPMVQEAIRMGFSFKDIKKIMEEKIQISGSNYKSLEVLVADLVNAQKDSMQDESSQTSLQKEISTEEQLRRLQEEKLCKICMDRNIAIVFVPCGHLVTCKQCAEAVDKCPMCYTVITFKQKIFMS
Compound `N#Cc1ccc(C(O)C2C=CC3C(=O)N(c4ccccc4)C(=O)C3N2Nc2ccccc2)cc1` (stereo not drawn) displayed a composite z-score of 0.0537.

In the case of `C=CCC(OC(C)=O)[C@@H]1[C@@H](N(Cc2ccc(-c3ccccc3)cc2)C(=O)Cc2ccc(F)cc2)c2cc(OCCCO)ccc2N1C(=O)Cc1ccc(OC)cc1` (stereo partly drawn), the composite z-score is 0.0757. `COc1ccc([Si](C)(C)[C@@H]2[C@@H](CC(=O)N(CCO)Cc3ccccc3)O[C@]3(C(=O)N(c4ccccc4)c4ccccc43)[C@H]2C)cc1` came in with a composite z-score of -0.112. Regarding `COC(=O)[C@@]1(Cc2ccccc2)[C@@H]2C(=CC(=O)[C@H]2CC(=O)C(=O)N(C)C)CN1C(=O)c1ccccc1`, the composite z-score came out at 0.0239. For `CN(C)C(=O)[C@@]1(Cc2ccccc2CN=[N+]=[N-])N=C(c2ccc(OCCCO)cc2)O[C@H]1c1ccccc1CN=[N+]=[N-]`, the composite z-score came out at 0.172.

With `CCOc1cc(C(O)C2C=CC3C(=O)N(c4ccccc4)C(=O)C3N2Nc2ccc(C#N)cc2)ccc1O` (stereo not drawn), the composite z-score was -0.0438.

Compound `COc1ccc([Si](C)(C)[C@@H]2[C@@H](CC(=O)N3Cc4ccccc4C[C@H]3CO)O[C@]3(C(=O)N(Cc4cccc(N5C(=O)c6cccc7cccc5c67)c4)c4ccccc43)[C@H]2C)cc1` displayed a composite z-score of -0.253.

For the compound `COc1ccc(-c2nc(-c3ccccc3)c3c(c2C)CO[Si]3(C(C)C)C(C)C)cn1`, the composite z-score was -0.0943.
